# Laboratory results taken from PubChem BioAssay AID504400 (The Scripps Research Institute Molecular Screening Center, 2011).
# Values without a mark were called inactive. The rule behind the calls is not given here.
# System: Rolipram
# Experiment: CYP450 and receptor off-target profile – biochemical, Ricerca HitProfilingScreen, selectivity assay for S1P4 agonist project, late-stage follow-up (AID 504400)
# Settings: Ricerca radioligand binding/enzyme panel plus CYP450, at 10 µM, stronger effect = higher value
smiles,measurement,value
Clc1ccc(OCCOc2ccc(Br)nc2Br)c(Cl)c1,inhibition,-3%
